# According to PubChem BioAssay AID1578 (Sanford-Burnham Center for Chemical Genomics, 2009):
# Out of some 290,000 compounds screened, about 3,000 (1%) were called active. The full list was thinned out, with actives kept by preference. Unmarked numbers belong to inactive results. Cut-off read from the data, not from the text of the source: active = inhibition mostly above about 36% (no sharp cut-off); inactive = mostly below about 34%.
# Assay: NOD1 signaling inhibitors, primary screen, cell-based, luminescence, uHTS (AID 1578);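 note: HEK-293T reporter cells stimulated with the NOD1 agonist gamma-tri-DAP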
# Settings: NOD1-driven NF-kB luciferase reporter cells, at 4 µM, hits give high values
row,Compound,inhibition
1,O=C(NCCc1ccccc1)C1(S(=O)(=O)c2ccc(Cl)cc2)CC1,7.4%
2,CCc1nnc(NS(=O)(=O)c2ccc(NC(=S)NC(=O)c3ccc(OC)c(OC)c3)cc2)s1,-10.1%
3,CC(=O)Nc1nc(C)c(-c2csc(Nc3cccc(C(C)=O)c3)n2)s1,3.5%
4,Nc1c(Cl)ncnc1N/N=C/c1ccnc2ccccc12,8.6%
5,O=C(CCl)Nc1cccc(Oc2cnccn2)c1,32.3% (active)
6,COc1ccc(-c2csc(/C(C#N)=C\c3ccc(O)c([N+](=O)[O-])c3)n2)cc1OC,78.3% (active)
7,O=C1/C(=C/c2cccnc2)CCc2c1[nH]c1ccccc21,82% (active)
8,COCCn1c(C)cc(C(=O)COC(=O)c2ccc[nH]c2=O)c1C,50.7%
9,CCn1c(=O)c(C(=O)Nc2cnccn2)c(O)c2ccccc21,7.9%
10,C=CCNC(=S)N/N=C/c1ccc(-c2ccc(Br)cc2)o1,-6.5%
11,COc1ccc(OCC(=O)Nc2ccc(NC(=O)c3ccccc3Cl)c(OC)c2)cc1,-16.9%
12,Clc1ccccc1OCCCOc1cccc2cccnc12,-0.6%
13,CN(c1ccccc1)c1ccc(/C=C/[N+](=O)[O-])cc1,105% (active)
14,O=C(NC1CCCCC1)c1ccc(S(=O)(=O)c2ccccc2Cl)c([N+](=O)[O-])c1,91.4% (active)
15,CC1=CC(=C2C(=O)c3ccccc3C2=O)C=C(C)N1C,-1.3%
16,O=C(COC(=O)c1ccc(Br)cc1)NCc1ccc(F)cc1,-22.6%
17,CCc1ccc(C2c3[nH]c4ccccc4c3CCN2C(=O)c2cc(C)nn2C)cc1 (stereo not drawn),-25.9%
18,CCCOc1ccc(/C=C/C(=O)Nc2ccc([N+](=O)[O-])cc2C)cc1,0.8%
19,O=C(Nc1ccncc1)c1c(F)c(F)c(F)c(F)c1F,11%
20,CCOC(=O)c1sc2ccccc2c1OC(=O)c1ccccc1OC,46.4%
21,Cc1ccc(NC(=O)CSc2ncnc3ccccc23)cc1S(=O)(=O)N1CCCCCC1,31.7%

row,Compound,inhibition
1,Cc1sc2ncnc(N3CCC(C(=O)NNC(=O)c4ccccc4Cl)CC3)c2c1C,5.2%
2,CCCC(c1nnnn1C(C)(C)C)N1CCN(c2ccccc2)CC1 (stereo not drawn),-12.7%
3,O=S1(=O)CCOCCCN1Cc1cccc(C(F)(F)F)c1,56.8% (active)
4,CS(=O)(=O)n1nc(-c2ccccc2)nc1NCc1ccco1,57.3% (active)
5,COc1ccccc1CC(=O)NC1CC1,-10.2%
6,Cc1ccc(CNC(=O)C2CCN(c3nn4c(=O)cc(C)nc4s3)CC2)cc1,-23.9%
7,NS(=O)(=O)c1ccc(N=Nc2ccc(O)c3ncccc23)cc1,-6.1%
8,CCn1cc([N+](=O)[O-])c(C(=O)N2N=C(c3ccc(Cl)c(Cl)c3)CC2c2ccccc2O)n1 (stereo not drawn),-14.7%
9,COc1ccc(S(=O)(=O)Nc2ccc(O)c(Sc3ncn[nH]3)c2)cc1,-28.8%
10,OCCN1CCN(CC(O)COCCOc2ccc(Br)cc2)CC1 (stereo not drawn),62.2% (active)
11,OCCSc1nc(N2CCOCC2)nc(N2CCOCC2)n1,-22.8%
12,COc1ccc(/C=C2\CC/C(=C\c3ccc(OC)cc3OC)C2=O)c(OC)c1,-1.2%
13,COc1ccc(CCNC(=S)Nc2cccc(C)c2C)cc1,-19.9%
14,Cc1ccc(N(C(=O)Cn2nnc(-c3ccc(C)o3)n2)C(C(=O)NC2CCCC2)c2ccncc2)cc1 (stereo not drawn),-8.9%
15,CCCCS(=O)(=O)/C=C\C1C2C=CC(C2)C1S(=O)(=O)CCCC (stereo not drawn),6.2%
16,O=C(Nc1ccccc1)NC1CS(=O)(=O)CC1O (stereo not drawn),-16.3%
17,O=C(O)CCC(=O)N1N=C(c2ccco2)CC1c1cccs1 (stereo not drawn),-15.2%
18,Cc1ccc(C(=O)NC2CCc3ccccc3C2=O)cc1 (stereo not drawn),-47.4%
19,CC(C)(C)S(=O)(=O)/C(C#N)=N/Nc1ccc(Cl)cc1,4.5%
20,COc1ccc(S(=O)(=O)NNC(=O)C2CC(c3cccnc3)=NO2)cc1 (stereo not drawn),-24.9%
21,COc1ccccc1NS(=O)(=O)c1cc(NC(=O)c2cc(=O)[nH]c3ccccc23)ccc1N1CCOCC1,0.5%

row,Compound,inhibition
1,COC(=O)c1c(N)sc(C(=O)NCCc2ccccc2)c1C,69.8% (active)
2,O=C(N/N=C/c1ccc(N2CCOCC2)cc1)c1ccccc1OCCOc1ccccc1,58.8% (active)
3,O=C(CCc1ccccc1Cl)Nc1cccc(S(=O)(=O)N2CCCC2)c1,-16.3%
4,CCN(CCCNC(=O)c1c(C)cc(=O)oc1C)c1ccccc1,8.4%
5,Cc1ccc(N2CN=c3s/c(=C\c4ccccn4)c(=O)n3C2)cc1,-21.2%
6,N#Cc1c(Nc2ccccc2)sc(C(=O)c2ccccc2)c1N,0.9%
7,CC(=O)c1ccc(NC(=O)c2cnn3ccccc23)cc1,63.1% (active)
8,COc1ccc(NC(=O)Nc2nnc(-c3ccco3)s2)cc1,-7.3%
9,CC1CCc2c(c3ccccc3n2C(=O)CCl)C1 (stereo not drawn),74.2% (active)
10,CCC(=O)Nc1cc2nn(-c3ccc(C)cc3)nc2cc1C,58.2% (active)
11,Cc1noc2ncnc(N3CCN(c4ccc(F)cc4)CC3)c12,-41.6%
12,O=C(NCCCn1ccnc1)c1ccc(Cl)c(Cl)c1,3.9%
13,O=C(Cc1ccccc1)c1ccc2c(c1)OCCO2,-43.1%
14,Cc1ccc(NC(=O)C2CC(=O)n3ncnc3N2)cc1C (stereo not drawn),-33.1%
15,COc1ccc([N+](=O)[O-])cc1Nc1ncnc2ccccc12,-1.9%
16,COCc1cc(Sc2ccc(Cl)cc2)nc(C)n1,-2.4%
17,COc1ccc(C(=O)NC(=S)Nc2ccc(CN3CCOCC3)cc2)cc1,-0.3%
18,Nc1ccccc1Nc1ccccc1,48.8%
19,COc1cccc(CN2CCNC(=O)C2CC(=O)N2CCCCO2)c1OC (stereo not drawn),-10.5%
20,Cc1ccc(NCC(=O)N/N=C/c2cc3ccccc3nc2Cl)cc1,-21.8%
21,C=C(CO)C1Cc2cc(C(C)=O)ccc2O1 (stereo not drawn),-3.8%
